# In all, about 16,000 compounds went through this assay and about 4,000 (25%) were called active. Another 26% or so got no clear call; they are omitted. These entries were drawn from the full list. Values without a mark were called inactive. Calls follow the shape of the dose curve; as a rule, active = well fitted curve in the direction sought with a large enough effect; inconclusive = small, poorly fitted or top-dose-only effect, or effect the other way; inactive = no such curve, though single readings can be large or run the other way.
# Molecular target: Cytochrome P450 2C9 (Homo sapiens) (UniProt P11712)
# Sequence (P11712 whole entry, looked up): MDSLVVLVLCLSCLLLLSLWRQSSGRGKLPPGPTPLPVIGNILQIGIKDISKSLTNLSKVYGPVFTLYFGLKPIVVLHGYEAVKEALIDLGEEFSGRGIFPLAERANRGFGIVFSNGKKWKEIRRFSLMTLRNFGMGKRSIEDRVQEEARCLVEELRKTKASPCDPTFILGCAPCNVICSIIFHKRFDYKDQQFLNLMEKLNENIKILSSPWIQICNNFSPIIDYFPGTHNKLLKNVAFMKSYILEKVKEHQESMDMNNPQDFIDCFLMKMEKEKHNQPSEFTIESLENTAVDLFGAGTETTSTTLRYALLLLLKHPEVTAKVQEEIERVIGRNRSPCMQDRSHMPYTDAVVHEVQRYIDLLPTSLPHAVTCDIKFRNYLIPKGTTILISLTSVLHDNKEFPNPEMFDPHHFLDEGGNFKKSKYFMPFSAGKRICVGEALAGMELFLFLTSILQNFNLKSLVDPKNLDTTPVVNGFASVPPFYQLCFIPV
# Experiment: Cytochrome panel assay with activity outcomes
# Conditions: recombinant CYP, pro-luciferin dealkylation, luminescence, p450-cyp2c9; series mostly up to 57.1 µM; activity, negative = inhibition: at the top concentration
# % is scaled to controls: 0 for no effect and ±100 for the full control effect.
SMILES,"activity, negative = inhibition",AC50
C/C(=N\OC(=O)c1ccccc1F)c1nccs1,,inactive
COc1cccc(-c2cc(NCc3cccs3)ncn2)c1,-10.2% [at 2.29 µM],
Cc1ccc(-c2cc(C(=O)NCc3ccco3)c3ccccc3n2)s1,,3.98 µM (active)
O=C(O)CN1CCN(Cc2ccc(F)cc2Cl)C1=O,,0.316 µM (active)
CC(=O)N1CCC2(CC1)CCN(c1cccc(-c3ccccc3)c1)CC2,-15%,
CCC/C=C(\CCC)C(NC(=O)c1cccs1)c1ccc(C(=O)OC)cc1 (configuration not stated),,2 µM (active)
CCn1c(O)c(/C=N/N=C2CCCC2)c2ccc(C3=NNC(=O)CC3)cc21,2.05%,
Cc1ccccc1-c1cncnc1NCc1cccs1,0.654% [at 2.29 µM],
CN1CCN(c2ncc3nc(-c4cccc(C#N)c4)c(=O)n(CCC#N)c3n2)CC1,-17.2%,
N#Cc1cccc(NC(=O)N2CC3(CCN(C(=O)c4cnccn4)CC3)C2)c1,6.68%,
COc1ccccc1CN1CC[C@@]2(CCCN(C(C)=O)C2)C1,18%,
COc1ccccc1CNc1ncncc1-c1cccc(C#N)c1,-22.7% [at 2.29 µM],
COc1ccccc1C1CC(c2c(-c3ccccc3)c3cc(Cl)ccc3[nH]c2=O)=NN1S(C)(=O)=O (configuration not stated),,2.82 µM (active)
C[C@@H]1/C=C\CC(=O)OC[C@H]2O[C@@H](C=C[C@@H]2O)[C@H](C)/C=C\CC(=O)OC1,-2.72% [at 11.4 µM],
Cc1ccc(-c2cnc(NC(=O)CCC(=O)N3CCCCC3)n2C)cc1,3.26%,
C[N+]1(C)CCO[C@](O)(c2ccccc2)C1,3.31% [at 11.4 µM],
CCOC(=O)C1CCCN(C(=O)/C=C/c2cccc([N+](=O)[O-])c2)C1 (configuration not stated),6.66%,
C=C1C=C(Br)C2(OCCCO2)[C@H]2OC12 (some centres not stated),13.6% [at 11.4 µM],
CC(C)(C)COS(=O)OCC(C)(C)C,-7.38% [at 11.4 µM],
CC(C)CN(CC(C)C)C1=N/C(=C\c2ccco2)C(=O)N1c1ccccc1,,3.98 µM (active)
COc1ccc(-c2cc([C@H](O)[C@@H]3CCCCN3)c3ccccc3n2)cc1,3.54% [at 11.4 µM],
O=C(c1ccco1)N1CCC2(CCN(Cc3ccncc3)CC2)CC1,,7.94 µM (active)
N=C(N)C(N=Nc1ccccc1)C(=N)N (configuration not stated),11.9% [at 11.4 µM],

SMILES,"activity, negative = inhibition",AC50
N#CCCn1c(=O)c(-c2cc(F)cc(F)c2)nc2cnc(Nc3ccccc3)nc21,18.7%,
NC(=O)CC(c1ccccc1)c1ccco1 (configuration not stated),,inactive
CN1CCN(c2ncc3nc(-c4ccccc4)c(=O)n(Cc4cccs4)c3n2)CC1,-19.8%,
CCOC(=O)c1oc2ccccc2c1NC(=O)c1ccc(S(=O)(=O)N(C)C)cc1,,0.562 µM (active)
C[N+]1(C)CCc2cc(O)c(O)cc2[C@H]1Cc1ccc(O)c(O)c1,6.54% [at 11.4 µM],
COc1ccc(C(=O)N2CCC3(CCCN(CC(C)C)C3)CC2)cc1,6.29%,
S=C(NCc1ccccn1)Nc1cccc(Cl)c1,4.91%,
O=C(O)c1cccc2cccc(-c3cccc4cccc(C(=O)O)c34)c12,-4.84% [at 11.4 µM],
C[C@@]12CC(=O)[C@@H]3[C@@H](CCC4=CC(=O)CC[C@]43C)[C@@H]1CC=C2CC(=O)O,4.34% [at 11.4 µM],
COC(=O)N1CCC2(CCN(C(=O)Nc3cccc(F)c3)CC2)CC1,-13%,
N#Cc1cccc(-c2cncnc2-n2ccnc2)c1,12.2% [at 2.29 µM],
Cc1cc(C)c(C#N)c(Oc2ccccc2)n1,-26.3%,
COc1cc(C(=O)NC(=S)Nc2ccc3oc(=O)ccc3c2)cc(OC)c1OC,-9.84%,
CCN1CC=C2C(C#N)=C(N)C(C#N)(C#N)[C@H](c3ccoc3)[C@H]2C1,-27.5%,
CN1CCN(c2nc(-c3cccc(C#N)c3)nc3ccccc23)CC1,-2.12% [at 2.29 µM],
C1=C(CN2CCOCC2)COc2c1cccc2OC[C@@H]1CNCCO1,13.9%,
Cc1cccc(C(=O)NNC(=O)C(=O)NC(C)(C)C)c1,-6.6%,
CNc1ncncc1-c1ccccc1OC,6.03% [at 2.29 µM],
CC[N+](CC)(CC)CC(=O)Nc1c(C)cccc1C,9.55%,
COc1cc(CC(=O)O)c(C(C)=O)cc1OC,3.54%,
CC(=O)OC[C@@H]1O[C@H](C/C=N\O[C@@H]2O[C@H](COC(C)=O)[C@@H](OC(C)=O)[C@H](OC(C)=O)[C@H]2OC(C)=O)C=C[C@@H]1OC(C)=O,4.96% [at 11.4 µM],
Cc1cc(S(=O)(=O)NCCCN2CCOCC2)ccc1F,-0.482%,
Cc1ccc(C(C(=O)NCc2ccco2)N(C(=O)CNC(=O)c2cccs2)c2ccc(C)cc2C)cc1 (configuration not stated),,0.447 µM (active)

SMILES,"activity, negative = inhibition",AC50
O=c1c2ccc(Cl)cc2nc(-c2cccc(C(F)(F)F)c2)n1O,,5.01 µM (active)
O=c1c(-c2ccccc2)nc2cnc(N3CCOCC3)nc2n1-c1ccccc1,,inactive
Cc1ccc(=O)n(-c2ccccc2)c1,-14.5%,
Cc1nc2c(n1C1CCCCC1)C(=O)c1ccccc1C2=O,,15.8 µM (active)
NCCCc1ccc2oc3ccccc3c2c1,-10.6% [at 11.4 µM],
CCc1cc2c(=O)c(-c3cnn(-c4ccccc4)c3)coc2c(CN2CCOCC2)c1O,,2.51 µM (active)
COc1ccc(C(C(=O)NCc2ccccc2)N(Cc2cccs2)C(=O)c2cnccn2)cc1 (configuration not stated),,7.94 µM (active)
C[C@@H](C(=O)NCCc1c[nH]c2ccccc12)[C@H]1C[C@]1(C)[C@H](NC(=O)OCc1ccccc1)c1ccccc1,,0.631 µM (active)
N/C(CC(=O)Nc1cc(C(F)(F)F)ccc1Cl)=N\O,11.2% [at 11.4 µM],
C/C(CCN1CCc2nc(-c3ccccc3)c(-c3ccccc3)cc2C1)=N\OC[C@@H](C)[C@H](OCc1ccccc1)C(C)C,-9.58% [at 11.4 µM],
CC(=O)COc1ccc2c(C)c(C)c(=O)oc2c1,,22.4 µM (active)
COCCn1c(=O)c(-c2cccc(C#N)c2)nc2cnc(N3CCNCC3)nc21,,3.98 µM (active)
COc1cc(N=c2ssnc2Cl)cc(OC)c1OC,,6.31 µM (active)
Cc1nc(Oc2ccc(Cl)cc2)c2oc3ccccc3c2n1,-25.9%,
COc1cccc(NC(=S)NN2CCN(C)CC2)c1,-10.9%,
O=C(O)c1cc(=O)cc(C(=O)O)[nH]1,-3.86%,
CCNc1ncc2nc(C)c(=O)n(C)c2n1,3.22%,
O=C(Cn1ccc2ccccc2c1=O)N1CCN(c2cccc(Cl)c2)CC1,,inactive
CCCCCN=c1ccn(Cc2ccccc2)c2ccccc12,,0.316 µM (active)
O=C(c1cccc(F)c1)N1CCC2(CC1)CN(c1ccc(-c3ccccc3)cc1)C2,-14%,
CC(=O)Nc1ccc2c(c1)OCCO2,-11.3%,
C[C@H](Cc1ccc(O)c(O)c1)[C@@H](C)Cc1ccc(O)c(O)c1,,12.6 µM (active)
N#C/C(=C\c1ccc(O)c(O)c1)C(=O)Nc1ccccc1,-18.9%,

SMILES,"activity, negative = inhibition",AC50
Cc1nc2cncnc2n(Cc2ccccc2)c1=O,,15.8 µM (active)
CC(=O)c1[nH]c(C)c(C(C)=O)c1C,-32.9%,
COc1ccccc1CN1CC2(CCN(C(=O)c3ccncc3)CC2)C1,2.75%,
COCCNc1nc(-c2ccc(N(C)C)cc2)nc2ccccc12,8.62% [at 2.29 µM],
COc1cccc(Cn2c(=O)c(-c3ccc(Cl)cc3)nc3cnc(N4CCN(C)CC4)nc32)c1,13%,
Cc1ccccc1Cn1cnc2c(cnn2C(C)(C)C)c1=O,,15.8 µM (active)
COc1cc2c(cc1C(F)(F)F)N(C(=O)Nc1cc(F)cc(-c3cccnc3)c1)CC2,,0.794 µM (active)
CSc1nc2ccccc2cc1/C=C(\C#N)c1ccc(Cl)cc1Cl,,25.1 µM (active)
FC(F)(F)c1ccccc1-c1ccc2ncnc(N3CCOCC3)c2c1,-28.6% [at 2.29 µM],
O=C(O)c1ccccc1N/N=C\c1ccnc2ccccc12,-98.6%,
COCCNc1nc(-c2cccc(OC)c2)nc2ccccc12,-26.4% [at 2.29 µM],
NCCCCCCCCCCNS(=O)(=O)c1cccc2c(Cl)cccc12,,0.0501 µM (active)
Nc1ccc2[nH]cc(CCC(=O)O)c2c1,-7.47% [at 11.4 µM],
Cc1ccc(NC(=O)/C(=C\c2ccc3c(c2)OCO3)NC(=O)c2ccco2)cc1,,3.55 µM (active)
N=C(N)SCC(=O)O,-5.65% [at 11.4 µM],
COc1cc([C@@H](O)CO)ccc1OS(=O)(=O)O,-22.5%,
COc1ccc(S(=O)(=O)n2ccc(-c3cnc(-c4ccccc4)s3)n2)cc1,,1.78 µM (active)
CC(C)[C@@H]1[C@H]2CC[C@H](C2)[C@H]1N,-9.4%,
CN1CCN(c2ncncc2-c2ccoc2)CC1,17.1% [at 2.29 µM],
Cc1ccc(Nc2c([N+](=O)[O-])ccc3c2=NC2(CCCCC2)N=3)cc1,,5.01 µM (active)
Cc1cc(N)n(-c2ccccc2)n1,1.19%,
CCCCN(CC)C(=O)Cc1ccccc1OC,-33.3%,
CNC(=O)C(=O)NCCc1ccc(Cl)cc1,-16.9%,

# Source: PubChem BioAssay AID1851 (National Center for Advancing Translational Sciences (NCATS), 2009)
